Results taken from the supplement of paper PMC10849652.
About 7,900 targets were measured; listed, in parts, are those with a hit and a random draw of the rest. About 0.6% of all pairs of compound and target were hits. Unmarked numbers belong to inactive results.

What was measured:
Test in all cases: log2 fold change, soluble protein after heating vs DMSO (PISA); higher = thermal stabilisation; K562 cells, 10 uM, 30 min; active = over 0.2 and 3.5 SD of the protein, either way, in both replicates (recomputed)
[1] = compound: COC1=CC=C(C=C1)CN2C=CC3=C2C=C(C=C3)C(=O)NO
Summary of the method: (§1)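 Quantification of soluble protein used TMTpro 16plex LC-MS/MS, with channel sums equalised. Samples were the supernatant after 21,000xg for 90 min of pooled aliquots from K562 cells (2×10^6 cells/mL) treated with 10 μM compound for 30 min, heated for 3 min over 48°C-58°C, and extracted in PBS with 0.5% NP-40 at 4°C. Values, from duplicates, describe thermal stability against control samples on a log2 fold-change scale.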

filanesib = compound: CON(C)C(=O)N1N=C(c2cc(F)ccc2F)S[C@@]1(CCCN)c1ccccc1 [filanesib]
Summary of the method: as §1

zotarolimus = compound: CO[C@H]1C[C@@H]2CC[C@@H](C)[C@@](O)(O2)C(=O)C(=O)N2CCCC[C@H]2C(=O)O[C@H]([C@H](C)C[C@@H]2CC[C@H](n3cnnn3)[C@H](OC)C2)CC(=O)[C@H](C)/C=C(\C)[C@@H](O)[C@@H](OC)C(=O)[C@H](C)C[C@H](C)/C=C/C=C/C=C/1C [zotarolimus]
Summary of the method: as §1

idasanutlin = compound: COc1cc(C(=O)O)ccc1NC(=O)[C@@H]1N[C@@H](CC(C)(C)C)[C@](C#N)(c2ccc(Cl)cc2F)[C@H]1c1cccc(Cl)c1F [idasanutlin]
Summary of the method: as §1

alisertib = compound: COc1cc(Nc2ncc3c(n2)-c2ccc(Cl)cc2C(c2c(F)cccc2OC)=NC3)ccc1C(=O)O [alisertib]
Summary of the method: as §1

[2] = compound: COc1cc2nc(-c3cc(F)ccc3O)nc(N[C@@H]3CNC[C@H]3C(C)(C)O)c2cc1OC
Summary of the method: as §1

gefitinib = compound: COc1cc2ncnc(Nc3ccc(F)c(Cl)c3)c2cc1OCCCN1CCOCC1 [gefitinib]
Summary of the method: as §1

[3] = compound: COc1cccc2cc(-c3nc([C@H]4CC[C@H](C(=O)O)CC4)n4ncnc(N)c34)[nH]c12
Summary of the method: as §1

lapatinib = compound: CS(=O)(=O)CCNCc1ccc(-c2ccc3ncnc(Nc4ccc(OCc5cccc(F)c5)c(Cl)c4)c3c2)o1 [lapatinib]
Summary of the method: as §1

pictilisib = compound: CS(=O)(=O)N1CCN(Cc2cc3nc(-c4cccc5[nH]ncc45)nc(N4CCOCC4)c3s2)CC1 [pictilisib]
Summary of the method: as §1

MIEF1 (UniProt L0R8F8)
log2 fold change [1]: 0.104 | log2 fold change (filanesib): -0.072 | log2 fold change (zotarolimus): 0.023 | log2 fold change (idasanutlin): -0.063 | log2 fold change (alisertib): -0.084 | log2 fold change [2]: -0.148 | log2 fold change (gefitinib): -0.005 | log2 fold change [3]: 0 | log2 fold change (lapatinib): 0.135 | log2 fold change (pictilisib): 0.033

MBLAC1 (UniProt A4D2B0)
log2 fold change [1]: 0.11 | log2 fold change (zotarolimus): 0.008 | log2 fold change (idasanutlin): 0.056 | log2 fold change (alisertib): -0.161 | log2 fold change [2]: -0.064 | log2 fold change [3]: 0.086 | log2 fold change (lapatinib): 0.01 | log2 fold change (pictilisib): 0.043

LGALS8 isoform 2 (UniProt O00214)
Chain of UniProt O00214 (O00214 whole entry, looked up): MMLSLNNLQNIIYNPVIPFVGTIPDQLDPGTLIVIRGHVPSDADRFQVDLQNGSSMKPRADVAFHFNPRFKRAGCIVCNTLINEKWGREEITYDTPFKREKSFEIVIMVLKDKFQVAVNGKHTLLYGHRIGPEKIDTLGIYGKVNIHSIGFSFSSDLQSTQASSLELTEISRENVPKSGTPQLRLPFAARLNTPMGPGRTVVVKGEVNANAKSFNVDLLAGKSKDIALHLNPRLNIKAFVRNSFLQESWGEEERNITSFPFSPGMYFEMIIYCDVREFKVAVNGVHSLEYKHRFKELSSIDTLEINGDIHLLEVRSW
log2 fold change [1]: 0.202 | log2 fold change (filanesib): 0.264 | log2 fold change (zotarolimus): 0.053 | log2 fold change (idasanutlin): 0.182 | log2 fold change (alisertib): -0.021 | log2 fold change [3]: -0.278 | log2 fold change (pictilisib): -0.183

MASTL (UniProt Q96GX5)
Chain of UniProt Q96GX5 (Q96GX5 whole entry, looked up): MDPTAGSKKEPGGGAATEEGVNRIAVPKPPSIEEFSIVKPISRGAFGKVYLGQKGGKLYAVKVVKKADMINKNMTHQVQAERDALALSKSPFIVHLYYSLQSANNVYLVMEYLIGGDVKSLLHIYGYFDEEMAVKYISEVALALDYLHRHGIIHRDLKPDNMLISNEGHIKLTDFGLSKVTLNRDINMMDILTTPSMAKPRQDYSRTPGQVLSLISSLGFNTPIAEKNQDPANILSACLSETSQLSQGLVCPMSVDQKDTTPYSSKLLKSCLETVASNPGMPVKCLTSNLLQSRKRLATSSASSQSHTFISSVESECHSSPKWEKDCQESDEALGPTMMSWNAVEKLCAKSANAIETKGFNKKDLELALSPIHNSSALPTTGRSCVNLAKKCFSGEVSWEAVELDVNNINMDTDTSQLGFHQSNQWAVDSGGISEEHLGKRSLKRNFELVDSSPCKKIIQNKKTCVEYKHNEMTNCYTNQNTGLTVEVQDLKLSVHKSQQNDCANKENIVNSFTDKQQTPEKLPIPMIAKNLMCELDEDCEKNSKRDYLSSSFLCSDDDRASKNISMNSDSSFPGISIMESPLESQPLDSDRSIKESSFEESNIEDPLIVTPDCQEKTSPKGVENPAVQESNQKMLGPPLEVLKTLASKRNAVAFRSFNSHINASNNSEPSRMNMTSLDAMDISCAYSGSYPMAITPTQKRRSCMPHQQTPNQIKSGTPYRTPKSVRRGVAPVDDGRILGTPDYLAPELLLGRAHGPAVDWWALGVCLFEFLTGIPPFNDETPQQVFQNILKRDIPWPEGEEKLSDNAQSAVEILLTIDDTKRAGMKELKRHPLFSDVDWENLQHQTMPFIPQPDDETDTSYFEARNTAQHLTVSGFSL
log2 fold change [1]: 0.147 | log2 fold change (filanesib): -0.09 | log2 fold change (zotarolimus): 0.088 | log2 fold change (idasanutlin): 0.072 | log2 fold change (alisertib): -0.09 | log2 fold change (gefitinib): -0.107 | log2 fold change [3]: -0.155

LMBR1 isoform 3 (UniProt Q8WVP7)
Chain of UniProt Q8WVP7 (Q8WVP7 whole entry, looked up): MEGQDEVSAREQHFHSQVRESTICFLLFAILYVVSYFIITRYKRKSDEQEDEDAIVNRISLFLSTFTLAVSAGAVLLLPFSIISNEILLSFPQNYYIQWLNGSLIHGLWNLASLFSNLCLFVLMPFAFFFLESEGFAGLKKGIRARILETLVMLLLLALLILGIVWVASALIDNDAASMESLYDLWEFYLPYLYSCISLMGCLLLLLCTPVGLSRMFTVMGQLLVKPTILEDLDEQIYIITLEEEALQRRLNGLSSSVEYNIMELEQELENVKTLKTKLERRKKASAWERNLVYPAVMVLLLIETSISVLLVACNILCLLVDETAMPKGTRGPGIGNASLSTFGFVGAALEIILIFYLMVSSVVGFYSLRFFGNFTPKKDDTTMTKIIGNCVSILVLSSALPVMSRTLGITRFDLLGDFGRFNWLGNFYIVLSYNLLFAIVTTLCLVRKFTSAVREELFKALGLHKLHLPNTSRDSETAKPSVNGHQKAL
log2 fold change [1]: -0.165 | log2 fold change (filanesib): -0.267 | log2 fold change (zotarolimus): -0.033 | log2 fold change (idasanutlin): 0.156 | log2 fold change (alisertib): 0.016 | log2 fold change [2]: -0.218 | log2 fold change [3]: 0.029 | log2 fold change (lapatinib): -0.043 | log2 fold change (pictilisib): 0.043

JAK3 (UniProt P52333)
log2 fold change [1]: -0.216 | log2 fold change (filanesib): -0.019 | log2 fold change (zotarolimus): 0.018 | log2 fold change (alisertib): 0.052 | log2 fold change [2]: -0.083 | log2 fold change (gefitinib): -0.047 | log2 fold change [3]: -0.02 | log2 fold change (lapatinib): 0.01 | log2 fold change (pictilisib): -0.056

MARK2 (UniProt E9PC69)
log2 fold change [1]: -0.028 | log2 fold change (filanesib): 0.128 | log2 fold change (zotarolimus): 0.122 | log2 fold change (idasanutlin): 0.106 | log2 fold change [2]: -0.765 (active) | log2 fold change (gefitinib): -0.025 | log2 fold change (lapatinib): 0.085

MED12 isoform 2 (UniProt Q93074)
Chain of UniProt Q93074 (Q93074 whole entry, looked up): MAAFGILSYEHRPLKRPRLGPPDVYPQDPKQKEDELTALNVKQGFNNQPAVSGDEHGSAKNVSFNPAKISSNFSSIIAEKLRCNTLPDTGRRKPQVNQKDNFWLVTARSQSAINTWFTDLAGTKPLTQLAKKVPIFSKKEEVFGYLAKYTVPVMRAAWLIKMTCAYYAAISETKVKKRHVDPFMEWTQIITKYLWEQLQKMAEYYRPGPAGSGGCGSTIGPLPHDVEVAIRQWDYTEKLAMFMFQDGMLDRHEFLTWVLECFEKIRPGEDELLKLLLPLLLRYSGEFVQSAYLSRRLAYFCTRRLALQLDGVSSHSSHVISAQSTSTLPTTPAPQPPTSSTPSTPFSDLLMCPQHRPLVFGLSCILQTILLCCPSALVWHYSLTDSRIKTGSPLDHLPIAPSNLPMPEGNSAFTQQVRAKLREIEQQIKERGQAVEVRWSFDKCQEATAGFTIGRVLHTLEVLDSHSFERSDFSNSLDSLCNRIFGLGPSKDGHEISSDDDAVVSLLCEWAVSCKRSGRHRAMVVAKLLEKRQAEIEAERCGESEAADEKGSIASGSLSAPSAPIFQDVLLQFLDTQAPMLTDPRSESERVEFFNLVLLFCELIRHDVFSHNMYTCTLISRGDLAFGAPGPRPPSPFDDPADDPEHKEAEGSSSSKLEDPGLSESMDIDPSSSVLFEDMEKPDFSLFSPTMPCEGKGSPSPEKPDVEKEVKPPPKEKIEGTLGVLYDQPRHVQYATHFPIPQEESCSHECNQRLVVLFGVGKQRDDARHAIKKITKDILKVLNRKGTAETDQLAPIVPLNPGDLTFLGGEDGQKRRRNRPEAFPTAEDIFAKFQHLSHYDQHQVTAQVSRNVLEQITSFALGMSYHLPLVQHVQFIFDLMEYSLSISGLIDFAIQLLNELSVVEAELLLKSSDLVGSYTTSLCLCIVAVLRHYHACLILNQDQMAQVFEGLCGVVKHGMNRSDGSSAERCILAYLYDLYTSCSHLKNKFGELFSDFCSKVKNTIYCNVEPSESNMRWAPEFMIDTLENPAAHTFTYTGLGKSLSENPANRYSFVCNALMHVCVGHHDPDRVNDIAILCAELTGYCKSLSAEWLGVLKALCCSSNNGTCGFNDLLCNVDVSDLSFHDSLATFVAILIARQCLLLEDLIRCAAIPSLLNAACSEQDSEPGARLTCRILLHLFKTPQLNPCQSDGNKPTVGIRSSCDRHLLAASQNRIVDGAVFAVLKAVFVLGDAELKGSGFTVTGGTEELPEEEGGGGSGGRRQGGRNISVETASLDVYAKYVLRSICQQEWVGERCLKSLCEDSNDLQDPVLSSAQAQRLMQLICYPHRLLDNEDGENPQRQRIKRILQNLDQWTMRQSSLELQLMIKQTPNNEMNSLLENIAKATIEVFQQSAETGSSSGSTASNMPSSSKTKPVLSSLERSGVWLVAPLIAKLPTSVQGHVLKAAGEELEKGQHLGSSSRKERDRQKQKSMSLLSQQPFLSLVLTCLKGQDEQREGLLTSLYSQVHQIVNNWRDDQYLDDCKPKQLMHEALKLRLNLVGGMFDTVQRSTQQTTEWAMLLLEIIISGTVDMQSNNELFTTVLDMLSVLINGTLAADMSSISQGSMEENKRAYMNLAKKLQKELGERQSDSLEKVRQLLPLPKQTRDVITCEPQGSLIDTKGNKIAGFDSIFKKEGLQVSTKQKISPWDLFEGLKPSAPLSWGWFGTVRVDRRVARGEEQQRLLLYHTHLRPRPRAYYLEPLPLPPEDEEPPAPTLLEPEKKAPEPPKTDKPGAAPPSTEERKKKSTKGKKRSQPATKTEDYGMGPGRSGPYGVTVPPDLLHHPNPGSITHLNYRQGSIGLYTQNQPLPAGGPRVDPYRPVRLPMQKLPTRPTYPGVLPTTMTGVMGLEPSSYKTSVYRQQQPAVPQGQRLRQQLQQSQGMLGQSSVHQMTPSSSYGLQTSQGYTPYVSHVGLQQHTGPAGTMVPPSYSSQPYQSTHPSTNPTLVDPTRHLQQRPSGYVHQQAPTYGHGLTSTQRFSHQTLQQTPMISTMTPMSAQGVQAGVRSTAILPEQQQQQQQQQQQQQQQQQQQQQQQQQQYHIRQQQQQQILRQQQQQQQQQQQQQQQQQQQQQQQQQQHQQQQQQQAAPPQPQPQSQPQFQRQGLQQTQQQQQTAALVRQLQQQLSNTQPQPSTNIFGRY
log2 fold change [1]: 0.093 | log2 fold change (filanesib): 0.256 | log2 fold change (idasanutlin): 0.103 | log2 fold change (alisertib): 0.214 | log2 fold change [2]: -0.09 | log2 fold change (gefitinib): 0.024 | log2 fold change [3]: 0.007 | log2 fold change (lapatinib): 0.028 | log2 fold change (pictilisib): -0.113

MAP4K4 isoform 3 (UniProt O95819)
Chain of UniProt O95819 (O95819 whole entry, looked up): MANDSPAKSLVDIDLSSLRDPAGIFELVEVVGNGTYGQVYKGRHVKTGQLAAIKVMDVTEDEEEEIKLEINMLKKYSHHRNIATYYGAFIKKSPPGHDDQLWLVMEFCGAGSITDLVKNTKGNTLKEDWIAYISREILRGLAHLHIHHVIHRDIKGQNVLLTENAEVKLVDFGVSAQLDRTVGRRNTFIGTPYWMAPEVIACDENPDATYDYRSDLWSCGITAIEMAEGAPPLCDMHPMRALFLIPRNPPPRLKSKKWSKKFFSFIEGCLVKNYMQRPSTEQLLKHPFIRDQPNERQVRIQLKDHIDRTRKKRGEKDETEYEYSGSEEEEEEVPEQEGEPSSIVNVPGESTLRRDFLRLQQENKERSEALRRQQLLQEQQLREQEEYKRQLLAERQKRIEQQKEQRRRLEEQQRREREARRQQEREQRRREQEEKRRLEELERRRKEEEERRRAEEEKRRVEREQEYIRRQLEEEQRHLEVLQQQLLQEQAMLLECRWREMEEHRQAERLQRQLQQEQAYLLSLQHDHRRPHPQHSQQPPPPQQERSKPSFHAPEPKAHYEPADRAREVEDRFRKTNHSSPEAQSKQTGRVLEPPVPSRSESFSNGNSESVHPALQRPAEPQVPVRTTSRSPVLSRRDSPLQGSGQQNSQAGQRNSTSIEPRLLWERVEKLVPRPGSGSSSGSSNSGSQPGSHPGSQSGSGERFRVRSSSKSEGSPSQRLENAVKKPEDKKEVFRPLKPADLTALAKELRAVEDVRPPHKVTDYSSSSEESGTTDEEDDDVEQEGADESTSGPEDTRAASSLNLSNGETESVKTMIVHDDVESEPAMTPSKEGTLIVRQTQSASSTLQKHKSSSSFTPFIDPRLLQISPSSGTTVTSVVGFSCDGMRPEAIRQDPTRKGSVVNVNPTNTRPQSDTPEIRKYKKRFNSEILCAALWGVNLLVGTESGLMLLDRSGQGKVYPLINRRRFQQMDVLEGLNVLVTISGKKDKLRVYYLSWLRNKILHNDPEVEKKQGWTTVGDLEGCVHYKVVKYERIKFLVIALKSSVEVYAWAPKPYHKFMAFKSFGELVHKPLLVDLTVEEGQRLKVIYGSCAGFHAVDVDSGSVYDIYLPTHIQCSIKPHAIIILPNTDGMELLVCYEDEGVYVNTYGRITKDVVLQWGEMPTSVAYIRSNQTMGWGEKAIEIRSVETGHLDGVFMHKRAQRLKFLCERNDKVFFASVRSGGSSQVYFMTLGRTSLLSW
log2 fold change [1]: -0.021 | log2 fold change (filanesib): 0.032 | log2 fold change (zotarolimus): 0.021 | log2 fold change (idasanutlin): 0.093 | log2 fold change [2]: -0.05 | log2 fold change (gefitinib): 0.01 | log2 fold change [3]: 0.02 | log2 fold change (lapatinib): -0.021 | log2 fold change (pictilisib): -0.153

LENG8 (UniProt Q96PV6)
log2 fold change [1]: 0.205 | log2 fold change (filanesib): 0 | log2 fold change (zotarolimus): -0.061 | log2 fold change (idasanutlin): -0.151 | log2 fold change (alisertib): -0.149 | log2 fold change (gefitinib): -0.056 | log2 fold change [3]: -0.016 | log2 fold change (pictilisib): -0.002
